# According to PubChem BioAssay (NCATS):
# A number with no mark means an inactive call. Calls come from the whole dose curve; as a rule, active = well fitted curve in the direction sought with a large enough effect; inconclusive = small, poorly fitted or top-dose-only effect, or another doubt; inactive = no such curve, though single readings can be large or run the other way.
# Molecular target: Hexokinase-4 (Homo sapiens) + Glucokinase regulatory protein (Homo sapiens) (UniProt P35557+Q14397)
# Assay: qHTS assay for inhibitors of recombinant human GCK-GKRP interaction: ADP-Glo assay (AID 743206)
# Conditions: ADP-Glo luminescence, 60 min, 0% = vehicle-only wells with enzyme present; series mostly up to 76.9 µM; activity, positive = activation: at the top concentration
# Source text: Glucokinase (GCK) is a glucose sensor in hepatocytes and pancreatic beta-cells. Hepatic GCK is regulated by glucokinase regulatory protein (GKRP), which is predominantly localized to the liver. GKRP binds to GCK inhibiting its activity in the fasting state while in the presence of glucose the GKRP is displaced. There is an additional layer of regulation by fructose 1-phosphate and fructose 6-phosphate, which inhibit and enhance the GCK-GKRP interaction, respectively. GCK plays a role in glucose homeostasis and there is an interest in the development of strategies to activate GCK to lower blood glucose levels in type 2 diabetes. To date the majority of effort has focused on direct activation of GCK and the assays developed herein look to activate GCK by inhibiting its binding to GKRP. A compound that inhibits the interaction of GCK with GKRP could be important for the treatment of diabetes and can also be used as a tool compound to further elucidate GCK-GKRP biology. To that end, we have developed a sensitive HTS biochemical assay where in GCK activity is coupled to luciferase to interrogate the GCK-GKRP interaction. This assay was screened against a small compound library to look for modulators of activity.
# 2 uL of 15 nM GST-GCK and 15 nM FLAG-GKRP proteins with 2 uM S6P (columns 1-2, 4-48; Millipore, Billerica, MA) are dispensed into Greiner, white solid-bottom 1536-well assay plates; columns 3 receive buffer without GCK as a control for maximum inhibition. Compounds (23 nL) are then transferred via Kalypsys pin tool equipped with 1536-pin array (10 nL slotted pins, V&P Scientific, San Diego, CA). The library compounds are in columns 5-48 and columns 1-4 serve as controls with DMSO in columns 1 and 3 and 26 mM 1:1.5 fold serial of gluckokinase activator (GKA-EMD) in column 2 and 26 mM of the glucokinase activator (GKA-EMD) in column 4. Following addition of compound, 1 uL of ATP […] is added, and the plate is incubated for 60 minutes at room temperature. The amount of ADP is then quantified by the ADP-Glo Kit (Promega, Madison, WI). First, 2 uL of the first kit reagent is added, and the reaction is incubated for 45 minutes; then, 4 uL of the second kit reagent are added and the reaction is incubated for 30 minutes at which time the luminescence is read on a Viewlux plate reader (Perkin-Elmer, Waltham, MA). The final concentration of reagents in the reaction are 0.4 mM ATP, 25 mM Hepes pH 7.6, 25 mM KCl, 2 mM MgCl2, 1 mM DTT, 0.025% BSA, 0.01% Tween 20, 5 mM glucose. Data are normalized to DMSO-treated control columns with (maximum signal) and without (minimum signal) enzyme.
# Sequence of Hexokinase-4 (Homo sapiens) + Glucokinase regulatory protein (Homo sapiens) (P35557 whole entry, looked up): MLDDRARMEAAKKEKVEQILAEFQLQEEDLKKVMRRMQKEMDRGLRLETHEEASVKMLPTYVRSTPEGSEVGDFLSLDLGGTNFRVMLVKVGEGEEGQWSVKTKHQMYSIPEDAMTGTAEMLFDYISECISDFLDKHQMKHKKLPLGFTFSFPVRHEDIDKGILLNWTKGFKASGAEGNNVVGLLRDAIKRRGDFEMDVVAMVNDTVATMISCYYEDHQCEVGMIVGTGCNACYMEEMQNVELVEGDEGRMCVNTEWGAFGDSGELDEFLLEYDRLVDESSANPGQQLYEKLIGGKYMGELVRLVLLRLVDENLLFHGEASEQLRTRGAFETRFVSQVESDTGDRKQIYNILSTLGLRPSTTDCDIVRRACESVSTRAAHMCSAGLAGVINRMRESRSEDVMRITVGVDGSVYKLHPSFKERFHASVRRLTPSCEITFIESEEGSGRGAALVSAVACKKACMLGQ
# Sequence of Hexokinase-4 (Homo sapiens) + Glucokinase regulatory protein (Homo sapiens) (Q14397 whole entry, looked up): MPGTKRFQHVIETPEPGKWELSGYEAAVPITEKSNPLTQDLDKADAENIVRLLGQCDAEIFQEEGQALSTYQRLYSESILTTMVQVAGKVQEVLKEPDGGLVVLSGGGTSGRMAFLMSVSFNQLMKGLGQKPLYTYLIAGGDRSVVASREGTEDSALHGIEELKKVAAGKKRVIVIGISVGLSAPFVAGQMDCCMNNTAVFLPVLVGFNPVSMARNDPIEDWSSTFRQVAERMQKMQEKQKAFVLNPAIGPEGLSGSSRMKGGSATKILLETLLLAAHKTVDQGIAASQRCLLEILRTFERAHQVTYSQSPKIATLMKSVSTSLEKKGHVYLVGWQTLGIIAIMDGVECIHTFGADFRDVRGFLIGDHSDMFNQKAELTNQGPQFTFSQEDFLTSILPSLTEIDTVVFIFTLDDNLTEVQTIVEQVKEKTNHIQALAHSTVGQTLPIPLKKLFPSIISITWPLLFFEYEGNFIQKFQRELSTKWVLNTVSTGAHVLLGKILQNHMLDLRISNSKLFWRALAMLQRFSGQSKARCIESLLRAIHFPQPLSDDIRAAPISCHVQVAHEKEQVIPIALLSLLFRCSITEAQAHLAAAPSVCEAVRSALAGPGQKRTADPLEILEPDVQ
row,Compound,"activity, positive = activation"
1,CCCn1c(=O)c2[nH]c(C3CCCC3)nc2n(CCCOC(=O)c2ccc(S(=O)(=O)F)cc2)c1=O,2.85%
2,CCCN1CCc2cccc3c2[C@H]1Cc1ccc(O)c(O)c1-3,3.83%
3,CO[C@H]1CC=C2CCN3CCC4=C(CC(=O)OC4)[C@]23C1,-1.95%
4,CN1CCC(c2c[nH]c3ccc(O)cc23)CC1,3.5%
5,CCCN(CCC)C1Cc2cc(OC)c(OC)cc2C1,1.85%
6,CN1CC[C@@]2(C)c3cc(OC(=O)Nc4ccccc4)ccc3N(C)[C@@H]12,2.27%
7,CCNC(=O)[C@H]1O[C@@H](n2cnc3c(N)ncnc32)[C@H](O)[C@@H]1O,-3.61%
8,Cc1sc2ccccc2c1CC1=NCCN1,3.11%
9,CC(C)[C@@]1(NC(=O)[C@@H]2C[C@@H]3c4cccc5[nH]cc(c45)C[C@H]3N(C)C2)O[C@@]2(O)[C@@H]3CCCN3C(=O)[C@H](Cc3ccccc3)N2C1=O,-0.368%
10,CC(C)NP(=O)(NC(C)C)OP(=O)(NC(C)C)NC(C)C,-0.36%
11,Cc1cc([C@@H]2CCCN2C)on1,-2.36%
12,C[C@H](N)Cc1cccc(C(F)(F)F)c1,3.09%
13,CC(C)(O)[C@@H]1C2OC(=O)[C@@H]1[C@]1(O)C[C@H]3O[C@]34C(=O)O[C@H]2[C@]14C (tested in a mixture with another compound),3.08%
14,C[Se]C[C@H](N)C(=O)O,-3.82%
15,NC(=O)COc1c(F)cc(SCCNS(=O)(=O)c2ccccc2)cc1F,-3.97%
16,CCCC[N+]1(C)C2CC(OC(=O)[C@H](CO)c3ccccc3)CC1C1OC12 (stereo not given in full),-1.95%
17,COc1ccc(OC)c(C(O)C(C)N)c1 (stereo not given),0.57%
18,C[C@@H]1O[C@@H](O[C@H]2C[C@@H](O)[C@]3(CO)[C@@H]4C(CC[C@]3(O)C2)[C@@]2(O)CC[C@H]([C@@H]3COC(=O)C3)[C@@]2(C)C[C@H]4O)[C@H](O)[C@H](O)[C@H]1O (stereo not given in full),4.18%
19,NNC(=O)c1ccc(O)cc1,3.29%
20,CCCN(CCC)CCc1c[nH]c2ccc(C(N)=O)cc12,5.93%

row,Compound,"activity, positive = activation"
1,C[N+]1(C)CCc2cc3c(cc2[C@H]1[C@@H]1OC(=O)c2c1ccc1c2OCO1)OCO3,4.45%
2,CCN1C[C@@]2(COC)C3[C@@H](OC)C4[C@@H]1C3([C@@H]1C[C@]3(O)[C@H](OC(=O)c5ccccc5)[C@@H]1[C@]4(OC(C)=O)[C@@H](O)[C@@H]3OC)[C@H](OC)C[C@H]2O,2.19%
3,CN1CCc2cc(O)cc3c2[C@H]1Cc1ccc(O)c(O)c1-3,3.6%
4,NC(N)=NOCC[C@H](N)C(=O)O,-4.29%
5,NC(C(=O)O)c1cc(=O)[nH]o1 (stereo not given),3.15%
6,CC12NC(Cc3ccccc31)c1ccccc12 (stereo not given),4.13%
7,NCC(O)c1cc(O)c(O)cc1F (stereo not given),4.3%
8,CCCCCCCCCCCCCC(=O)O[C@@H]1[C@@H](C)[C@@]2(O)[C@@H](C=C(CO)C[C@@]3(O)C(=O)C(C)=C[C@@H]23)C2C(C)(C)[C@@]21OC(C)=O (stereo not given in full),-2.67%
9,CN1CC[C@@]2(C)c3cc(O)ccc3N(C)C12 (stereo not given in full),-0.66%
10,CC(N)Cc1c[nH]c2ccc(OCc3cccs3)cc12 (stereo not given),1.37%
11,Cc1o[nH]c(=O)c1CC(N)C(=O)O (stereo not given),2.66%
12,C[N+](C)(C)CCOC(=O)CBr,4.1%
13,O=[N+]([O-])c1cc(O)c(O)c([N+](=O)[O-])c1,-0.624%
14,COc1cc(CC(C)N)c(OC)cc1I (stereo not given),0.157%
15,CN(N=O)c1cc(O)ccc1O,6.37%
16,N[C@@]1(C(=O)O)CC[C@@H](C(=O)O)C1,0.04%
17,C=CCN1C[C@@H](C)N([C@H](c2ccc(C(=O)N(CC)CC)cc2)c2cccc(OC)c2)C[C@@H]1C,5.42%
18,Oc1ccc2c3c1O[C@H]1c4oc5ccccc5c4C[C@@]4(O)C(C2)N(CC2CC2)CCC314 (stereo not given in full),2.12%
19,CCCN1CCC[C@@H](c2cccc(O)c2)C1,3.51%
20,CCN(CCCl)Cc1ccccc1Br,-2.95%
